In PubChem BioAssay AID743110 (Vanderbilt Specialized Chemistry Center, 2013):
Measured potencies and affinities stand elsewhere. The source made the active and inactive calls.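 The calls were made as follows: active = Blocks human M5 receptor in a calcium assay, with half-maximal inhibiting concentration under 10 µM; inactive = the rest.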

target: Muscarinic acetylcholine receptor M5 (Homo sapiens) (UniProt P08912); assay: M5 muscarinic receptor antagonist potency, dose response, cell-based, CHO-K1 hM5, Fluo-4 calcium flux, ACh EC80 (AID 743110); conditions: series mostly up to 30 µM
Sequence (P08912 whole entry, looked up): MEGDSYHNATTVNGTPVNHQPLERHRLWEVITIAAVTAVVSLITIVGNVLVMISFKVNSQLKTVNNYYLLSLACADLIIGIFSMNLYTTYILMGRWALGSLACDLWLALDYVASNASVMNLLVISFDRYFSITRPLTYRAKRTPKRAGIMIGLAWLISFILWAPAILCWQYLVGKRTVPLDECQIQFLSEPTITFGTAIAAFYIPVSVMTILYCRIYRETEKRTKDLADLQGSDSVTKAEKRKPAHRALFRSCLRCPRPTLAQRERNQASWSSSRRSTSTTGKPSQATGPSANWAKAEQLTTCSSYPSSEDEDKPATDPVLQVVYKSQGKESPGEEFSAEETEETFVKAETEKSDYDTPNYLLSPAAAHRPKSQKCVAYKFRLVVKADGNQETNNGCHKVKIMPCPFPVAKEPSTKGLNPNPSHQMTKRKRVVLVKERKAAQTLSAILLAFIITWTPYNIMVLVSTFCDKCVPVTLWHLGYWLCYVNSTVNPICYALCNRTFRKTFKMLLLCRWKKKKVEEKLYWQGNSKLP

outcome, inactive:
CC(=O)c1cccc(OCc2cccc(C(=O)N(C)C(C)c3ccccn3)c2)c1 (stereo not given)
CC(=O)c1cccc(N(Cc2cc(C(=O)N(C)C(C)c3ccccn3)no2)C(=O)c2ccccc2)c1 (stereo not given)
CC(=O)c1cccc(OCc2cc(C(=O)NC(C)c3ccccn3)no2)c1 (stereo not given)
CC(c1ccccn1)N(C)C(=O)c1cc(COc2cccc(Br)c2)on1 (stereo not given)
CC(=O)c1cccc(OCc2ccc(C(=O)N(C)C(C)c3ccccn3)cc2)c1 (stereo not given)
